Data reported in PubChem BioAssay.
A number with no mark means an inactive call. Activity calls are given as the source filed them.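 Rule for the calls: active = inhibition above the hit cutoff set in the earlier primary screen (cut at about 27% in these data); inactive = the rest.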

Biological target: Protein phosphatase methylesterase 1 (Homo sapiens) (UniProt Q9Y570)
Experiment: human PME-1 methylesterase inhibition confirmation – biochemical, fluorescence polarization, FP-Rh probe, triplicate (AID 2171);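 note: 0% = enzyme with DMSO and 100% = wells lacking PME-1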
Conditions: recombinant PME-1, FP-Rh probe fluorescence polarization; at 5.9 µM; active compounds read high

Protein phosphatase methylesterase 1 (Homo sapiens), sequence (Q9Y570 whole entry, looked up): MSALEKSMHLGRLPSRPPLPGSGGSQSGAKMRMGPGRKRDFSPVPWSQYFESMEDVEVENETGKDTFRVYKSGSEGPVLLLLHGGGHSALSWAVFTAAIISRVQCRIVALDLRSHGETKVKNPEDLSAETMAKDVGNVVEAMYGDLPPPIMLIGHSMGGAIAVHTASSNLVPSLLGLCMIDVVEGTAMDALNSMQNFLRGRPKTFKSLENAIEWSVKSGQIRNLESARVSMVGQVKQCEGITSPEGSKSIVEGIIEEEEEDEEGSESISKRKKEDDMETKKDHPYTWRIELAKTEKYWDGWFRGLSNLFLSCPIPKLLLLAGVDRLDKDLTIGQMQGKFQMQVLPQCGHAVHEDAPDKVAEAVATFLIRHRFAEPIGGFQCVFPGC

Structure (SMILES)	inhibition
CC(C)c1ccc2c(c1)C1(NN=C(c3ccccc3)S1)C(=O)N2 (centres undefined)	33.9% (active)
CCc1cccc2cc3c(N)c(C(=O)Nc4ccc(S(=O)(=O)N5CCCC5)cc4)sc3nc12	-1.66%
CN(C)S(=O)(=O)c1cccc(NC(=O)c2cc([N+](=O)[O-])ccc2N2CCCCC2)c1	43.2% (active)
Cn1c(=O)c(NCCO)c2c3c(cccc31)C(=O)c1ccccc1-2	134% (active)
CCOc1ccc(NC(=S)Nc2ccc3nsnc3c2)cc1	24.1%
COc1ccc(-c2nc(-c3ccccc3)c(-c3cc([N+](=O)[O-])ccc3C)[nH]2)cc1O	-4.82%
Nc1c(C(=O)Nc2ccccc2)sc2nc(-c3ccco3)ccc12	59.5% (active)
O=[N+]([O-])c1cc(Br)c(O)c(/C=N/Nc2nnnn2-c2cccc3ccccc23)c1	43.7% (active)
CCCCN(CCCC)CCNC(=O)c1cn(CC)c2ccc(S(=O)(=O)N3CCc4ccccc4C3)cc2c1=O	48.8% (active)
CCOC(=O)C1CCCN(C(=O)C2c3ccccc3Oc3ccccc32)C1 (centres undefined)	16%
CCn1cc(C(=O)NCCCN2CCC(C)CC2)c(=O)c2cc(S(=O)(=O)N(C)C3CCCCC3)ccc21	31.6% (active)
CC(Sc1nnc(NC2CCCCC2)s1)C(=O)Nc1ccc2c(c1)C(=O)c1ccccc1C2=O (centres undefined)	-4.4%
COc1cc(/C=C/c2ccc3cccc(O)c3n2)ccc1O	53.6% (active)
COC(=O)/C(=C(O)\C=C\c1ccccc1[N+](=O)[O-])c1nc2ccccc2[nH]1	21.9%
